This is a sample that favours compounds with a hit; in the whole collection about 2.4% have one here.
D2 ag-1: Beta-Arrestin HTS for Positive Allosteric Modulators of the Human D2 Dopamine Receptor: Agonists; DiscoveRx PathHunter D2 beta-arrestin, luminescence, 90 min; 100% = 57 uM dopamine signal; 0.084% of 360,000 active; activation, % (concentration not given with the values); D(2) dopamine receptor (Homo sapiens), P14416; in the data active = activation above about 40%; inconclusive = between about 15% and that limit
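Agonist mode: compounds alone added to overnight-plated D2 PathHunter cells for 90 min at 37 C, with 57 uM final dopamine (EC100) defining full response. Beta-arrestin recruitment detected by chemiluminescent reagent, read after 1 h at ambient temperature.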
D2 PAM-1: Beta-Arrestin HTS for Positive Allosteric Modulators of the Human D2 Dopamine Receptor: Potentiators; D(2) dopamine receptor (Homo sapiens), P14416; DiscoveRx D2 beta-arrestin cells, luminescence, 90 min; 100% = 57 uM dopamine signal; 0.23% of 360,000 active; AID 624464, 2012; potentiation, % (test concentration not listed); in the data active = potentiation above about 50%; inconclusive = mostly about 30% to 49%
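PathHunter beta-arrestin assay in DiscoveRx D2 cells. Compounds were added with an EC20 of dopamine (50 nM final) for 90 min at 37 deg C. Luminescence was read 1 h after detection reagent, with 57 uM dopamine as the EC100 control.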
D2 antagonist: HTS Assay for Allosteric Antagonists of the Human D2 Dopamine Receptor: Primary Screen for Antagonists; D(2) dopamine receptor (Homo sapiens), P14416; HEK293 TREx D2 cells, calcium flux, dopamine EC80; inhibition, % at 10 µM; 2% of 340,000 active; in the data active = inhibition above about 30%; inactive = below that, where a call was filed
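Tetracycline-induced HEK293 TREx cells expressing D2 receptor forced-coupled to calcium signalling, loaded with no-wash calcium dye. Compounds added and calcium flux read 180 s, then dopamine added at EC80 and read a further 180 s.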
D2 ag-2: HTS Assay for Allosteric Agonists of the Human D2 Dopamine Receptor: Primary Screen for Agonists; D(2) dopamine receptor (Homo sapiens), P14416; HEK293 T-REx D2 cells, calcium flux agonist mode; activation, % at 2 µM; 0.53% of 340,000 active; AID 485358, 2010;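 active = activation over 3 SD above normal in the single-dose calcium agonist read, cut at about 30% in these data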
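Agonism is scored from calcium flux in a force-coupled, inducible HEK293 cell line expressing D2, read kinetically for 180 s after compound addition against dopamine controls.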
D2 PAM-2: HTS Assay for Positive Allosteric Modulators of the Human D2 Dopamine Receptor: Primary Screen for Potentiators. 0.34% of 340,000 active. potentiation, % at 10 µM. HEK293 T-REx D2, calcium flux, EC20 dopamine potentiation;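 active = potentiation over 3 SD above the plate norm, cut at about 30% in these data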
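Tetracycline-induced HEK293 T-REx cells force-coupled to calcium signalling expressed D2; compounds were pin-added after a 10 s baseline, read kinetically 180 s, then an EC20 dopamine challenge followed with a further 180 s calcium read.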
D3 arrestin ag: qHTS of D3 Dopamine Receptor Agonist: D3 Dopamine Receptor B-arrestin Agonist Confirmatory Assay | shares compounds with D2 ag-2 | DiscoveRx D3 beta-arrestin cells, luminescence, 90 min | Potency, µM (titrated, usually from 76.9 µM), most hits filed as activators | 4% of 2,300 active; note: nearly all actives have a fitted effect of over 70% in size
Target sequence (P35462 whole entry, looked up): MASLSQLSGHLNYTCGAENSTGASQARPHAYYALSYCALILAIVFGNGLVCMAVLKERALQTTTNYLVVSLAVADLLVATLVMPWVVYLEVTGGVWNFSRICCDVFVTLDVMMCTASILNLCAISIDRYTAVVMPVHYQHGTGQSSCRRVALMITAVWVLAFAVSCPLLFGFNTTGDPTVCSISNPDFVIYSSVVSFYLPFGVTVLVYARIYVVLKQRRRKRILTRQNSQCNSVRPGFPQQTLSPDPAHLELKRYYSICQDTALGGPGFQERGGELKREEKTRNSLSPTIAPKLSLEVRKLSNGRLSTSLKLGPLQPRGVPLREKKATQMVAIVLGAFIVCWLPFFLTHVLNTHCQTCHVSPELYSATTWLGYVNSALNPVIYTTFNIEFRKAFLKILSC
D2 ag-3: qHTS of D3 Dopamine Receptor Agonist: D2 Dopamine Receptor B-arrestin Agonist Counterscreen | shares compounds with D2 ag-2 | DiscoveRx PathHunter D2 beta-arrestin, luminescence, 90 min; response scale: percent relative to full dopamine signal | Potency, µM (titrated, usually from 76.9 µM), actives largely listed as activators | 5.9% of 2,300 active; note: nearly all actives have a fitted effect of over 70% in size
Of the large screens only hits and unclear results are named; the others gave an inactive call (follow-up assays come after a bar, where shown). Unless noted, calls come from the whole dose curve; as a rule, active = well fitted activation curve with a large enough effect; inconclusive = small, poorly fitted or top-dose-only effect; inactive = flat fitted curve, though single readings scatter.

CCOC(=O)N1CCC(NC(=O)c2ccc(CS(=O)c3cccc(Cl)c3)o2)CC1 (stereo not given)	D2 antagonist 54.1, D2 ag-2 43.6 | D3 arrestin ag inactive | D2 ag-3 inactive
O=C(Cc1c(F)cccc1Cl)NNC(=O)c1ccncc1	none | D3 arrestin ag inactive | D2 ag-3 inactive
CSCC[C@H](NC(=O)C1CCN(S(=O)(=O)c2ccc(C)cc2)CC1)C(=O)NC1CCS(=O)(=O)C1 (stereo not given in full)	D2 ag-2 53 | D3 arrestin ag inactive | D2 ag-3 inactive
O=C(Cn1cnc2nc3c(cc2c1=O)CCCC3)Nc1ccc(F)cc1Cl	none (no result: D2 ag-1, D2 PAM-1, D2 antagonist)
Cc1cc(C)nc(/N=C(\N)Nc2cccc(OCc3ccccc3)c2)n1	D2 antagonist 62.7, D2 ag-2 76.6 | D3 arrestin ag inactive | D2 ag-3 inactive
Cc1c(C(=O)OCC(=O)N2C(C)CCCC2C)oc2ccccc12 (stereo not given)	none | D3 arrestin ag inactive | D2 ag-3 inactive
COc1cc(OC)c(NC(=O)N2CCc3c(sc4c3CCCC4)C2c2ccccc2)cc1Cl (stereo not given)	none (no result: D2 ag-1, D2 PAM-1, D2 antagonist)
COc1ccc(OC)c(NC(=O)c2cccc(N3C(=O)C4C5CCC(C5)C4C3=O)c2)c1 (stereo not given)	none (no result: D2 antagonist, D2 ag-2, D2 PAM-2) | D3 arrestin ag inactive | D2 ag-3 inconclusive
CCCCOc1ccc(C(=O)N2CCN(c3ccc(N4CCOCC4)nn3)CC2)cc1	none
Cc1ccc(CN2C(=O)C(=O)N(CC(N)=O)C2=O)cc1	none
CCOc1ccccc1-c1nc(Cn2c(=O)cc(C)c3c(C)nn(-c4ccccc4)c32)c(C)o1	none (no result: D2 ag-1, D2 PAM-1, D2 antagonist)
O=C1Nc2cc(Cl)ccc2Oc2cc(Oc3ccccc3)ccc21	none (no result: D2 ag-1, D2 PAM-1, D2 antagonist)
CC(=O)c1cccc(OCC(O)CNCCc2ccc(Cl)cc2)c1 (stereo not given)	none
Cc1ccc2c(=O)c(C(=O)c3cccc(Cl)c3)cn(CC(=O)Nc3ccc4c(c3)OCCO4)c2n1	none (no result: D2 ag-1, D2 PAM-1, D2 antagonist)
O=C(Cn1c(=O)cnc2ccccc21)NNC(=O)c1ccc(Cl)cc1	none (no result: D2 antagonist, D2 ag-2, D2 PAM-2) | D3 arrestin ag inactive | D2 ag-3 inactive
O=C(/C=C/c1ccccc1Cl)NC1CCCCC1	none
Cc1ccc(S(=O)(=O)N2CC=C(c3c(C)n(CC(=O)N4CCCC4)c4ccccc34)CC2)cc1C	none (no result: D2 ag-1, D2 PAM-1, D2 antagonist)
O=C(Nc1ccc(Cl)cc1Cl)Nn1cnnc1	none
COc1ccc(S(=O)(=O)N2CCCCCC2)cc1NC(=O)Cc1ccccc1	none
COCCN=c1scc(-c2cccs2)n1/N=C/c1ccc(O)c(O)c1O	D2 ag-1 94, D2 PAM-1 76, D2 antagonist 73, D2 ag-2 78 | D3 arrestin ag 25µM | D2 ag-3 7.1µM
CCCCN(C)C(=O)c1nc2ccccn2c1CN1CCN(c2ccccn2)CC1	D2 ag-2 52.6 | D3 arrestin ag inactive | D2 ag-3 inactive
Cc1cc(C)cc(OC2CCCCC2NS(=O)(=O)c2ccccc2)c1 (stereo not given)	D2 antagonist 36 | D3 arrestin ag inactive | D2 ag-3 inactive
O=C(N1CCOCC1)N1CCC(n2nnc3cc(F)ccc32)CC1	none (no result: D2 antagonist, D2 ag-2)
CC(=O)c1ccc(NC(=O)CN2CCN(c3ncccn3)CC2)cc1	D2 ag-1 47, D2 antagonist 77, D2 ag-2 74 | D3 arrestin ag inconclusive | D2 ag-3 inconclusive
Cc1oc(-c2ccccc2F)nc1CN1CCC(C(=O)NCc2cccs2)CC1	D2 ag-2 52 | D3 arrestin ag inactive | D2 ag-3 inactive
CCOc1ccc(NC(=O)CCN2CCN(c3ccccc3F)CC2)cc1	D2 ag-1 inconclusive, D2 antagonist 76.9, D2 ag-2 79.0 | D3 arrestin ag inconclusive | D2 ag-3 inconclusive
COc1ccc(CCNC2CCC(c3ccccc3)CC2)cc1 (stereo not given)	D2 antagonist 78, D2 ag-2 36 | D3 arrestin ag inactive | D2 ag-3 inactive
O=C(N[C@H]1CCC(=O)N(CCSc2ccc(Br)cc2)CC1)OCc1ccccc1	none | D3 arrestin ag inactive | D2 ag-3 inactive
CN1CCc2c(sc(NC(=O)Cc3ccccc3)c2C#N)C1	D2 antagonist 69.5, D2 ag-2 78.3 | D3 arrestin ag inactive | D2 ag-3 inconclusive
COc1ccc(S(=O)(=O)NCC(c2ccco2)S(=O)(=O)c2cccs2)cc1C (stereo not given)	none (no result: D2 ag-1, D2 PAM-1, D2 antagonist)
O=c1c(S(=O)(=O)c2ccccc2)cn(Cc2ccc(F)cc2)c2cc(N3CCOCC3)c(F)cc12	none (no result: D2 ag-1, D2 PAM-1, D2 antagonist)
Cc1cccc(NC(=O)C2CCCN(S(=O)(=O)c3ccc(Br)s3)C2)c1 (stereo not given)	none (no result: D2 ag-1, D2 PAM-1, D2 antagonist)
O=C(CNC(=O)c1ccc(Br)o1)NCC1CCCCC1	none | D3 arrestin ag inactive | D2 ag-3 inactive
O=C(O)/C=C/C(=O)NCCc1ccccc1	D2 antagonist 60.9, D2 ag-2 77.9 | D3 arrestin ag inactive | D2 ag-3 inactive
Cc1cc(-c2ccc(C)c(S(=O)(=O)NCCCN3CCN(c4ccccc4F)CC3)c2)on1	D2 antagonist 76.0, D2 ag-2 70.5 | D3 arrestin ag inconclusive | D2 ag-3 inconclusive
Cn1c(N)c(C(=O)CSc2nnc(-c3cccs3)n2C2CC2)c(=O)[nH]c1=O	D2 ag-1 inconclusive, D2 ag-2 77 | D3 arrestin ag inactive | D2 ag-3 inactive
c1ccc(CCN2CN(CCCN3CCOCC3)c3nc4ccccc4n3C2)cc1	D2 ag-2 55.7 | D3 arrestin ag inactive | D2 ag-3 inactive
CCN1CCN(CCCNC(=O)Cn2c(-c3cccs3)cc3cc(F)ccc32)CC1	none (no result: D2 ag-1, D2 PAM-1, D2 antagonist)
COC(CNS(=O)(=O)c1ccc(Cl)cc1)c1ccccc1 (stereo not given)	none
CSc1ccc(OC2CCCCC2NS(=O)(=O)c2ccccc2)cc1 (stereo not given)	none
Cc1c(-c2ccccc2)nc2ccccc2c1C(=O)OCC(=O)Nc1ncc(C(F)(F)F)cc1Cl	D2 antagonist 30 | D3 arrestin ag inactive | D2 ag-3 inactive

Bioassay records from PubChem.
